ClpP mod: qHTS Assay for Activators of ClpP. purified B. subtilis ClpP, FRET peptide cleavage, 20 min. Potency, µM (doses to about 57.5 µM). 340,000 tested, 1.9% active; active means well fitted falling curve with a large enough effect; inconclusive means small, poorly fitted or top-dose-only effect; inactive means no such curve, though single readings can be large or run the other way; further: the source files actives as falling curves though it sought activators and does not explain the sign; nearly all actives have a fitted effect of over 65% in size
Target sequence (P80244 whole entry, looked up): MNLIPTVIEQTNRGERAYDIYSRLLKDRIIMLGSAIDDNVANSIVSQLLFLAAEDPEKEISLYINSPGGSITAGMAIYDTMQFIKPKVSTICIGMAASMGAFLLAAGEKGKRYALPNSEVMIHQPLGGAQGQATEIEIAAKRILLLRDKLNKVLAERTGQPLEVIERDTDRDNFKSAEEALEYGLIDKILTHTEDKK
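ClpP 10 microg/mL final, pH 8 Tris/KCl buffer with BSA, glycerol, Tween-20; compound pinned in; FRET-FV substrate; RT 20 min; Ex320/Em430; ΔFRET vs ADEP 5.8 microM, DMSO, no enzyme.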
TDP1 cell CPT: qHTS for Inhibitors of human tyrosyl-DNA phosphodiesterase 1 (TDP1): qHTS in cells in presence of CPT. chicken DT40 Tdp1-/-;hTDP1 cells + 20 nM CPT, ATP luminescence, 48 h. Potency, µM (titrated, usually from 46.2 µM), usual class: inhibitors. AID 686979, 2013. 420,000 tested, 12% active; further: nearly all actives have a fitted effect of over 55% in size
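Chicken DT40 Tdp1-/- cells stably complemented with human TDP1 were seeded at 400 cells/well in medium containing 20 nM camptothecin, exposed to pin-transferred compounds, and grown at 37 °C for at least 48 hr. Viability was read as ATP luminescence.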
D3 antag: qHTS of D3 Dopamine Receptor Antagonist: qHTS | D(3) dopamine receptor (Homo sapiens), P35462 | D3R cells, DiscoveRx beta-arrestin luminescence, antagonist mode; hits give low values | max response, negative = inhibition, % | 360,000 tested, 2.5% active | AID 652054, 2013; in the data active means max response below about -50%; inconclusive means no clear call, values can overlap the other calls
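Cells expressing the human receptor were seeded at 1500 cells/well, incubated overnight at 37 degrees C in 5% CO2, then exposed to library compounds with dopamine controls for 90 minutes at 37 degrees C before luminescent detection.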
IL-1B inflam inh: qHTS for Inhibitors of Inflammasome Signaling: IL-1-beta AlphaLISA Primary Screen. 360,000 tested, 4.7% active. activity change, % at 57.5 µM. THP-1 LPS/ATP IL-1B secretion, AlphaLISA, 16 h; hits give low values; in the data active means activity change below about -50%; inconclusive means mostly about -30% to -49%
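THP-1 cells pretreated 1 hr with compounds (up to 57.5 uM final), then stimulated with LPS (250 ng/mL final) plus ATP (1.25 mM final); secreted IL-1B measured by AlphaLISA after 16 hr, decreased signal indicating inhibition.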
DRD3 agonist: qHTS of D3 Dopamine Receptor Agonist: qHTS | D(3) dopamine receptor (Homo sapiens), P35462 | 410,000 tested, 0.58% active | max activation, % | D3R DiscoveRx beta-arrestin cells, luminescence, 90 min | AID 652048, 2013; in the data active means max activation above about 30%
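Agonist mode: compounds and dopamine controls were applied to plated cells for 90 min at 37 degrees C after an overnight attachment at 1500 cells/well. Luminescent read-out followed 30 - 60 minutes at room temperature with DiscoveRx detection reagent.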
DT40 TDP1 no CPT: qHTS for Inhibitors of human tyrosyl-DNA phosphodiesterase 1 (TDP1): qHTS in cells in absence of CPT. DT40 Tdp1-/- hTDP1 cells, no CPT, ATP luminescence, 48 h. Potency, µM (highest dose often 46.2 µM), usual class: inhibitors. AID 686978, 2013. 420,000 tested, 15% active; further: nearly all actives have a fitted effect of over 55% in size
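Chicken DT40 Tdp1-/- cells complemented with human TDP1, screened without camptothecin (DMSO vehicle only), 400 cells/well. Compounds pin-transferred, cells incubated at 37 °C for at least 48 hr. Growth read as ATP-dependent luminescence (CellTiter-Glo, 30 min at RT).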
Numbers stand for hits; - = inactive; ? = inconclusive; . = no result shown; [ ] = remark or other dose. Sampled rows, rich in hits. Any-hit rate of the full collection: about 21%. Unless noted, the call rests on the fitted dose curve; in most records, active means well fitted inhibition curve with a large enough effect; inconclusive means small, poorly fitted or top-dose-only effect; inactive means flat fitted curve, though single readings scatter.

SMILES	ClpP mod	TDP1 cell CPT	D3 antag	IL-1B inflam inh	DRD3 agonist	DT40 TDP1 no CPT
Cc1ccc(Cl)cc1N=C(N)N=C(N)N	-	?	-	-	-	?
COc1cc(NC(=O)c2sc3ncn(CC(=O)N4CCCCC4C)c(=O)c3c2C)cc(OC)c1OC (configuration not stated)	-	?	-	-	-	12µM
CCOC(=O)CCCn1ccc2cc(S(=O)(=O)N3CCCC3)ccc21	-	-	-	-	-	-
CC1Cc2ccccc2N1S(=O)(=O)c1cccc(C(=O)c2nccn2C)c1 (configuration not stated)	-	-	-	-	-	-
CCC(C)c1ccccc1NC(=O)Cc1coc2cc3c(cc12)CCC3 (configuration not stated)	-	?	-	-	-	18µM
O=C(Cc1ccc(Br)cc1)NCCc1ccc(Cl)cc1Cl	-	-	-	-59.8	-	?
O=C1CC[C@@]23CCCN2C(=O)CCCC3C1 (some centres not stated)	-	-	-	-	-	-
COC(=O)/C=C1/SC(=Nc2ccc(Cl)c(Cl)c2)NC1=O	.	-	-	-	-	-
COc1ccccc1C(=O)n1nc(-c2ccco2)nc1NCc1ccc(Cl)cc1	-	-	.	.	-	?
CCc1ccc([C@@H]2CC(=O)[C@@H]3CN(S(=O)(=O)c4ccccc4)[C@H](c4ccc(OC)cc4)C[C@@H]3N2S(=O)(=O)c2ccc(C)cc2)cc1	-	-	-	-	-	-
Cc1c(Cl)ccc2sc(N3CCN(C(=O)c4ccco4)CC3)nc12	-	15µM	.	.	-	12µM
Oc1ccc(Cl)cc1C1C=C(c2ccc3c(c2)OCO3)NC(c2ccc(Cl)cc2)N1 (configuration not stated)	-	4µM	.	.	.	6.3µM
CC1CC(C)CN(S(=O)(=O)c2ccc(C(=O)OCC(=O)Nc3ccccc3)cc2)C1 (configuration not stated)	-	-	-	-	-	-
Cc1cccc2c(/C=C/c3ccc(N(C)C)cc3)ccnc12	-	?	.	.	.	?
CCOC(=O)C1(C)CCCCCN1C(=O)/C=C/c1ccccc1 (configuration not stated)	-	16.4µM	-	-	-	16.4µM
Cc1ccccc1C(=O)n1nc(-c2ccco2)nc1NCc1cccs1	-	13µM	.	.	-	?
COc1ccc2c(c1)CC/C(=C\c1ccc(OC)c(Cn3nc(C)cc3C)c1)C2=O	-	16µM	-	-	-	18µM
Cc1c(Cl)ccc2sc(N3CCN(C(=O)C(C)C)CC3)nc12	-	12µM	.	.	-	6.5µM
O=C1C2C3C=CC(CC3)C2C(=O)N1/N=C/c1ccccc1O (configuration not stated)	-	-	-65	-	-	-
CCOc1ccc(C(c2c(O)cc(C)n(CCOC)c2=O)N2CCC(C)CC2)cc1 (configuration not stated)	-	-	.	.	-	-
COCCCN1CN=C(NS(=O)(=O)c2ccc(NC(C)=O)cc2)NC1	-	-	.	.	-	-
Oc1ccccc1C=NNc1nc2ccccc2s1	.	0.065µM	-	?	-	0.052µM
COc1ccc(/C=C2\CCc3ccccc3C2=O)cc1CN1CCOCC1	.	?	-	-	-	?
Cc1cc(/C=C2/C(=O)NN(c3ccccc3)C2=O)c(C)n1-c1ccc(O)cc1	-	?	-	-	-	18.4µM
CC(C)(C)NC(=O)C(c1ccccc1)n1c(-c2ccc(-c3ccccc3)cc2)nc2ccccc21 (configuration not stated)	-	?	-	-	-	?
CC(C)(C)NC(=O)C(c1ccccc1F)n1c(=O)c(-c2cc3ccccc3[nH]2)nc2ccccc21 (configuration not stated)	-	?	-	-	-	13µM

Screening results as filed in PubChem.
